Source: PubChem BioAssay (Tox21)
Results filed as inconclusive are left out. Entries that show only a call come without a potency. More than one record can exist for a structure, and the calls need not agree. Activity calls are given as the source filed them. Unless noted, calls come from the whole dose curve; as a rule, active = well fitted curve in the direction sought with a large enough effect in the repeat runs; inconclusive = weak or mixed curves; inactive = no such curve, though single readings can be large; an effect the other way counts as inactive or inconclusive.

Experiments:
[1] = qHTS assay to identify small molecule agonists of the vitamin D receptor (VDR) signaling pathway - cell viability counter screen (AID 743224); note: nearly all actives have a fitted effect of over 50% in size; note: potency is the fitted concentration of half-maximal effect
Method in brief: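 In parallel with the bla FRET readout, cytotoxicity toward VDR-bla cells after 16 h compound exposure was assessed by CellTiter-Glo, with luminescence recorded after a 30 min room-temperature incubation.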

[2] = qHTS assay to identify small molecule antagonists of the vitamin D receptor (VDR) signaling pathway - cell viability counter screen (AID 743225); note: nearly all actives have a fitted effect of over 50% in size
Method in brief: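 Same-well multiplex: following 16 h treatment of HEK 293T cells carrying a UAS-driven beta-lactamase reporter with compound and agonist (3 nM final), and a 2 h FRET substrate step, CellTiter-Glo was added and luminescence read after 30 min.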

[3] = qHTS assay to identify small molecule agonists of the NFkB signaling pathway (AID 1159509; active = well fitted curve in the direction sought with a large enough effect in the signal ratio in the repeat runs, not every such curve was filed as active; the % refers to the signal ratio; note: series mostly up to about 61 µM)
Method in brief: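 Readout: FRET fluorescence, 405 nm excitation, 460/530 nm emission; beta-lactamase expression disrupts FRET. Cells: ME-180 stably carrying NF-kB-driven bla reporter. Compound exposure 5 hr, 37 C, 5% CO2.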

[4] = qHTS assay to identify small molecule agonists of the NFkB signaling pathway - cell viability counter screen (AID 1159515; calls by dose curve; note: series mostly up to about 61 µM; nearly all actives have a fitted effect of over 55% in size)
Method in brief: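 Plate 2,000 NFkB-bla ME-180 cells/well; incubate overnight. Add compounds, 5 hr at 37 C. Add FRET substrate, 1.5 hr RT. Add CellTiter-Glo, 30 min RT; read luminescence.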

[5] = qHTS assay to identify small molecule agonists of the endoplasmic reticulum stress response signaling pathway (AID 1159516; active = well fitted activation curve with a large enough effect in the signal ratio in the repeat runs, not every such curve was filed as active; the % refers to the signal ratio)
Method in brief: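 Beta-lactamase expression from the ER stress response element in HeLa reporter cells is quantified with the LiveBLAzer B/G FRET substrate, read at 405 nm excitation after 2 hr at room temperature, following 5 hr compound treatment at 37 C.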

[6] = qHTS assay to identify small molecule agonists of the endoplasmic reticulum stress response signaling pathway - cell viability counter screen (AID 1159517; calls by dose curve; note: nearly all actives have a fitted effect of over 50% in size; note: potency is the fitted concentration of half-maximal effect)
Method in brief: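 Steps: seed 1,500 ESRE-bla HeLa cells per well; incubate overnight at 37 C, 5% CO2; add compounds in DMSO for 5 hr; run FRET substrate 2 hr RT; add CellTiter-Glo, wait 30 min, read luminescence.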

[7] = qHTS assay to identify small molecule antagonists of the retinoid-related orphan receptor gamma (ROR-gamma) signaling pathway - cell viability counter screen (AID 1159520); note: nearly all actives have a fitted effect of over 50% in size
Method in brief: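 Tet-on ROR gamma CHO cells were given compounds for 2 hr, then doxycycline hyclate at 1 uM final, and incubated 16 hr at 37 C. Viability was measured as ATP content by CellTiter-Glo luminescence.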

[8] = qHTS assay to identify small molecule agonists of the AP-1 signaling pathway - cell viability counter screen (AID 1159525; calls by dose curve; note: nearly all actives have a fitted effect of over 55% in size)
Method in brief: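 Same-well cytotoxicity counter screen of the Tox21 10K library in ME-180 cells. The readout is ATP-dependent luminescence after 5 h compound treatment. Data are normalised to DMSO and tetra n-octyl ammonium bromide controls.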

[9] = qHTS assay to identify small molecule agonists of the AP-1 signaling pathway (AID 1159526; calls by dose curve)
[10] = target: Nuclear receptor ROR-gamma (Homo sapiens) (UniProt P51449); experiment: qHTS assay to identify small molecule antagonists of the retinoid-related orphan receptor gamma (ROR-gamma) signaling pathway (AID 1159521)
Method in brief: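 Inducible-expression reporter assay: doxycycline (1 uM final) switched on RORγ in CHO cells bearing a ROR response element-luciferase construct, with test compounds present from 2 h beforehand. Decreased luminescence after 16 h defined antagonist activity.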

Row | Compound | Potency [1] | Potency [2] | outcome [3] | outcome [4] | outcome [5] | Potency [6] | Potency [7] | Potency [8] | outcome [9] | Potency [10]
1 | CCC1(c2ccccc2)CCC(=O)NC1=O (stereo unspecified) | inactive | inactive | inactive | inactive | inactive | inactive | inactive | inactive | inactive | –
2 | CCOC(=O)C(SP(=S)(OC)OC)c1ccccc1 (stereo unspecified) | inactive | inactive | inactive | inactive | inactive | inactive | inactive | inactive | inactive | –
3 | C[C@H]1CCCC(=O)CCC/C=C/c2cc(O)cc(O)c2C(=O)O1 | 42.1 µM (active) and inactive | inactive | inactive | inactive | inactive | 47.2 µM (active) and inactive | inactive | inactive | inactive | –
4 | [P]#[In] | inactive | inactive | inactive | inactive | inactive | inactive | inactive | inactive | inactive | –
5 | S=C=S | inactive | inactive | inactive | inactive | inactive | inactive | inactive | inactive | inactive | –
6 | COc1cccc([C@@]2(O)CCCC[C@@H]2CN(C)C)c1 | inactive | inactive | inactive | inactive | inactive | inactive | inactive | inactive | inactive | –
7 | CC1N=C(N)OC1c1ccccc1 (stereo unspecified) | inactive | inactive | inactive | inactive | inactive | inactive | inactive | inactive | inactive | –
8 | CC(C)NCC(O)c1ccc([N+](=O)[O-])cc1 (stereo unspecified) | – | inactive | inactive | inactive | inactive | inactive | inactive | inactive | inactive | –
9 | CCCCCCC1CCOC1=O (stereo unspecified) | inactive | inactive | inactive | inactive | inactive | inactive | inactive | inactive | inactive | –
10 | O=C(Cl)CCl | inactive | inactive | inactive | inactive | inactive | inactive | inactive | inactive | inactive | –
11 | O=P(O)(O)c1ccccc1 | inactive | inactive | inactive | inactive | inactive | inactive | inactive | inactive | inactive | –
12 | CCOP(=S)(OCC)SCCl | inactive | inactive | inactive | inactive | inactive | – | inactive | inactive | inactive | –
13 | COC1=CC(=O)O[C@@H](/C=C/c2ccccc2)C1 | inactive | inactive | inactive | inactive | inactive | – | inactive | inactive | inactive | inactive
14 | CNC(=O)O/N=C(/CSC)C(C)(C)C | inactive | inactive | inactive | inactive | inactive | – | inactive | inactive | inactive | inactive
15 | CN(C)C1CCCCC1 | inactive | inactive | inactive | inactive | inactive | – | inactive | inactive | inactive | inactive
16 | CC[C@@H](CO)NC(=O)[C@@H]1C=C2c3cccc4c3c(cn4C)C[C@H]2N(C)C1 | inactive | inactive | inactive | inactive | inactive | – | inactive | inactive | inactive | inactive
17 | O=C(O)c1c(Cl)ccc2cc(Cl)cnc12 | inactive | inactive | inactive | inactive | inactive | – | inactive | inactive | inactive | inactive
18 | Cc1ccc(S(=O)(=O)N[C@@H](CCCCN)C(=O)CCl)cc1 | inactive | inactive | inactive | inactive | inactive | – | inactive | inactive | inactive | inactive
19 | CNC(=O)NC(O)C(Cl)(Cl)Cl (stereo unspecified) | inactive | inactive | inactive | inactive | inactive | – | inactive | inactive | inactive | inactive
20 | CCCN1CCC[C@@H]2Cc3nc(N)ncc3C[C@H]21 | inactive | inactive | inactive | inactive | inactive | – | inactive | inactive | inactive | inactive
21 | Clc1nc(Cl)nc(Nc2ccccc2Cl)n1 | inactive | inactive | inactive | inactive | inactive | – | inactive | inactive | inactive | inactive
22 | CC(C)(C1CCC(O)CC1)C1CCC(O)CC1 (stereo unspecified) | inactive | inactive | inactive | inactive | inactive | – | inactive | inactive | inactive | inactive
23 | CCOC(=O)C(Cl)Cc1cc(-n2nc(C)n(C(F)F)c2=O)c(F)cc1Cl (stereo unspecified) | inactive | inactive | inactive | inactive | inactive | – | inactive | inactive | inactive | inactive
24 | C=CC(=O)OCCN(C)C | inactive | inactive | inactive | inactive | inactive | – | inactive | inactive | inactive | –

Row | Compound | Potency [1] | Potency [2] | outcome [3] | outcome [4] | outcome [5] | Potency [6] | Potency [7] | Potency [8] | outcome [9] | Potency [10]
25 | CC(C)(C)NC[C@H](O)c1ccc(O)cc1Cl | inactive | inactive | inactive | inactive | inactive | – | inactive | inactive | inactive | inactive
26 | CC1NCCOC1c1ccccc1 (stereo unspecified) | inactive | inactive | inactive | inactive | inactive | – | inactive | inactive | inactive | inactive
27 | CC(C)(C)c1cc(O)ccc1O | inactive | inactive | inactive | inactive | inactive | – | inactive | – | – | –
28 | CCOC(=O)Nc1cccc(OC(=O)Nc2ccccc2)c1 | inactive | inactive | inactive | inactive | inactive | – | inactive | inactive | inactive | inactive
29 | O=c1[nH]c2ccccc2n1C1CCNCC1 | inactive | inactive | inactive | inactive | inactive | – | inactive | inactive | inactive | inactive
30 | C1CN2CCC1CC2 | inactive | inactive | inactive | inactive | inactive | – | inactive | inactive | inactive | –
31 | NCCOS(=O)(=O)O | inactive | inactive | inactive | inactive | inactive | – | inactive | inactive | inactive | inactive
32 | COc1cc(CCN)cc(OC)c1OC | inactive | inactive | inactive | inactive | inactive | – | inactive | inactive | inactive | inactive
33 | c1cncc([C@@H]2CCCCN2)c1 | inactive | inactive | inactive | inactive | inactive | – | inactive | inactive | inactive | inactive
34 | CCOC(=O)c1ncn2c1CN(C)C(=O)c1c(I)cccc1-2 | inactive | inactive | inactive | inactive | inactive | – | inactive | inactive | inactive | inactive
35 | O=C1CC(=O)NC(=O)N1 | inactive | inactive | inactive | inactive | inactive | – | inactive | inactive | inactive | –
36 | C=CC=O | – | inactive | – | inactive | inactive | inactive | inactive | inactive | inactive | inactive
37 | CCN[C@@H](C)Cc1cccc(C(F)(F)F)c1 | inactive | inactive | inactive | inactive | inactive | – | inactive | inactive | inactive | inactive
38 | CCOC(=O)COc1ccc(Cl)cc1Cl | inactive | inactive | inactive | inactive | inactive | – | inactive | inactive | inactive | inactive
39 | [O-][Br+2]([O-])O | inactive | inactive | inactive | inactive | inactive | – | inactive | inactive | inactive | –
40 | CCN(CCO)CCn1c(Cc2ccccc2)nc2c1c(=O)n(C)c(=O)n2C | inactive | inactive | inactive | inactive | inactive | – | inactive | inactive | inactive | –
41 | C/C(=N\NC(=O)Nc1cc(F)cc(F)c1)c1ncccc1C(=O)O | inactive | inactive | inactive | inactive | inactive | – | inactive | inactive | inactive | inactive
42 | CCCOC(=O)c1cncn1C(C)c1ccccc1 (stereo unspecified) | inactive | inactive | inactive | inactive | inactive | – | inactive | inactive | inactive | –
43 | NNC(N)=O | inactive | inactive | inactive | inactive | inactive | – | inactive | inactive | inactive | inactive
44 | C=C1C[C@@H]2[C@H](CC[C@]3(C)C(=O)CC[C@@H]23)[C@@]2(C)C=CC(=O)C=C12 | inactive | inactive | inactive | inactive | inactive | – | inactive | inactive | inactive | inactive
45 | ClCCCCCCCl | inactive | inactive | inactive | inactive | inactive | – | inactive | inactive | inactive | inactive
46 | NC(=O)CS(=O)C(c1ccccc1)c1ccccc1 (stereo unspecified) | inactive | inactive | inactive | inactive | inactive | – | inactive | inactive | inactive | inactive
47 | CCC(C(N)=O)N1CCCC1=O (stereo unspecified) | inactive | inactive | inactive | inactive | inactive | – | inactive | inactive | inactive | inactive
